Among the test systems are DU-145 prostate; K-562 leukemia; MALME-3M melanoma; MDA-MB-231 breast; RXF 393 renal; SF-268 CNS; SF-295 CNS; UACC-257 melanoma; M14 melanoma; HCT-15 colon; HT29 colon; SNB-75 CNS; SNB-19 CNS; U251 CNS; PC-3 prostate; SK-MEL-5 melanoma; UACC-62 melanoma; SK-MEL-28 melanoma; LOX IMVI melanoma.
Holding throughout (assay): NCI-60 one-dose screen, 48 h (100 = growth as untreated, 0 = no growth, -100 = all killed)
What all share (conditions): 10 µM unless noted

Each structure is given as a SMILES string. This is part of a sample that, as a whole, favours compounds with a hit. Of some 83,000 tested, about 20% had one in any assay.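 The endpoint reported here, percent growth, reads 100 for growth as untreated, 0 for no net growth and -100 for all cells dead.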 Unmarked numbers belong to inactive results. The source made the active and inactive calls. How the source made its calls: active means growth percent below 10; inactive means the rest.

For `COc1ccc(-c2c(C)noc2-c2ccc(O)cc2O)cc1`, the growth was 64.4% in the assay with DU-145 prostate; 39.6% in the assay on K-562 leukemia; 103% with MALME-3M melanoma; 108% with MDA-MB-231 breast; 90.7% in the assay on RXF 393 renal; 82% in the assay on SF-268 CNS. For the same molecule, the growth was 97.6% in the assay on SF-295 CNS; 111% with UACC-257 melanoma; 103% in the assay with M14 melanoma; 68.8% in the assay with HCT-15 colon; 102% with HT29 colon; 90.9% with SNB-75 CNS. For the same molecule, the growth was 104% in the assay with SNB-19 CNS; 93.8% with U251 CNS; 71.8% with PC-3 prostate; 80.4% with SK-MEL-5 melanoma; 90.7% in the assay with UACC-62 melanoma; 105% in the assay with SK-MEL-28 melanoma.
Take `COc1cc(C2CC(=O)c3c(C)nn(-c4nc5ccccc5[nH]4)c3C2)cc(OC)c1OC` (stereo not given): the growth in the assay on DU-145 prostate was 85%; with K-562 leukemia, 71.7%; in the assay with MALME-3M melanoma it was 75.1%; in the assay with MDA-MB-231 breast, 29.5%; in the assay with RXF 393 renal, 30.3%; with SF-268 CNS it was 7.82% (active). Moreover, the growth is 64.7% in the assay on SF-295 CNS; 98.7% in the assay with UACC-257 melanoma; 102% in the assay with M14 melanoma; 87% in the assay on HCT-15 colon; 74.2% in the assay on HT29 colon; -24.8% (active) in the assay on SNB-75 CNS. The growth is 71.8% in the assay with SNB-19 CNS; 30% in the assay with U251 CNS; 72.2% with PC-3 prostate; 87.1% in the assay on SK-MEL-5 melanoma; 90.8% with UACC-62 melanoma; 86.5% in the assay with SK-MEL-28 melanoma.
For the molecule `O=C(CCCN1CCOCC1)Nc1ccc(Cn2nnc3c2C(=O)c2nnn(Cc4ccc(NC(=O)CCCN5CCOCC5)cc4)c2C3=O)cc1`, the growth is 82.3% with DU-145 prostate; 20.9% in the assay with K-562 leukemia; -74.3% (active) in the assay with MALME-3M melanoma; 5.78% (active) in the assay with MDA-MB-231 breast; 84.5% with RXF 393 renal; 23.4% in the assay with SF-268 CNS. Further, the growth in the assay with SF-295 CNS is 79.3%; with UACC-257 melanoma, -88% (active); in the assay with M14 melanoma it was 60.6%; with HCT-15 colon, 95.8%; with HT29 colon it was 1.66% (active); in the assay on SNB-75 CNS, -87.9% (active). Further, the growth with SNB-19 CNS was 59.5%; with PC-3 prostate, 55.5%; with SK-MEL-5 melanoma, 17.1%; in the assay on UACC-62 melanoma, 51.5%; in the assay on LOX IMVI melanoma, -5.71% (active); with SK-MEL-28 melanoma, 37.3%.
For `CCn1cc2c(cc1=O)-c1nc3ccccc3c3ccnc(c13)C2=O`, the growth is 36.6% in the assay on DU-145 prostate; 50.6% in the assay with K-562 leukemia; 90.1% in the assay with MALME-3M melanoma; 75.1% in the assay on MDA-MB-231 breast; 63.5% in the assay on RXF 393 renal; 54.3% with SF-268 CNS. For the same molecule, the growth was 29.9% in the assay on SF-295 CNS; 74.2% with UACC-257 melanoma; 28.9% in the assay with M14 melanoma; 50.2% in the assay on HCT-15 colon; 57.3% with HT29 colon; 46.9% with SNB-75 CNS. Moreover, the growth in the assay on SNB-19 CNS was 37.4%; in the assay with PC-3 prostate it was 63.5%; in the assay on SK-MEL-5 melanoma it was 42.8%; in the assay on UACC-62 melanoma, 37.9%; with LOX IMVI melanoma, 57%; with SK-MEL-28 melanoma, 72.4%.
For `Cc1ccc(Nc2nc(N)nc(Nc3ccc4ccccc4c3)n2)cc1`, the growth in the assay on DU-145 prostate is 58.5%; with K-562 leukemia it was 20.2%; with MALME-3M melanoma, 83.9%; in the assay with MDA-MB-231 breast it was 47.9%; with RXF 393 renal, 27.3%; in the assay on SF-268 CNS, 46.3%. For the same molecule, the growth in the assay with SF-295 CNS is 53.3%; in the assay with UACC-257 melanoma, 54.3%; in the assay with M14 melanoma, 44%; in the assay on HCT-15 colon, 29.3%; in the assay with HT29 colon it was 11.2%; with SNB-75 CNS, 25%. For the same molecule, the growth in the assay with SNB-19 CNS is 61.7%; in the assay on U251 CNS, 17.7%; with PC-3 prostate, 32.7%; in the assay with SK-MEL-5 melanoma, 47.7%; with UACC-62 melanoma, 18.4%; with LOX IMVI melanoma, 38.2%. Also, the growth with SK-MEL-28 melanoma is 62%.
`CC(C)Oc1nc2c(c(=O)n(C)c(=O)n2C)n1C`: the growth is 105% in the assay on DU-145 prostate; 95% with K-562 leukemia; 107% with MALME-3M melanoma; 103% in the assay with MDA-MB-231 breast; 116% in the assay on RXF 393 renal; 100% in the assay with SF-268 CNS. The growth in the assay with SF-295 CNS is 101%; in the assay on UACC-257 melanoma, 88%; with M14 melanoma, 107%; in the assay with HCT-15 colon, 106%; in the assay on HT29 colon, 96.6%; with SNB-75 CNS, 88%. Besides, the growth was 96.4% with SNB-19 CNS; 90.7% in the assay with PC-3 prostate; 104% in the assay on SK-MEL-5 melanoma; 96.5% with UACC-62 melanoma; 98.9% with LOX IMVI melanoma; 105% in the assay with SK-MEL-28 melanoma.
For the molecule `CC/C(Cc1ccccc1)=C(\c1ccc(OCCN2CCCC2)cc1)c1ccc(OC(C)=O)cc1`, the growth in the assay with DU-145 prostate was 95.6%; in the assay with K-562 leukemia, 3.2% (active); in the assay on MALME-3M melanoma, 94.7%; in the assay on MDA-MB-231 breast it was 99.6%; in the assay with RXF 393 renal, 65%; with SF-268 CNS, 76%. Besides, the growth with SF-295 CNS is 99.6%; in the assay with UACC-257 melanoma, 93.9%; in the assay with M14 melanoma it was 75.1%; with HCT-15 colon, 60.5%; with HT29 colon, 24.4%; in the assay on SNB-75 CNS it was 57.8%. Also, the growth in the assay with SNB-19 CNS is 105%; in the assay with PC-3 prostate, 79.5%; with SK-MEL-5 melanoma, 69.6%; in the assay on UACC-62 melanoma, 43.9%; in the assay with LOX IMVI melanoma it was 48.2%; with SK-MEL-28 melanoma, 21%.
`COc1cc(C2C(C(=O)c3cccs3)=C(O)C(=O)N2CCN2CCOCC2)cc(OC)c1OC` (stereo not given): the growth in the assay with DU-145 prostate is 106%; in the assay with K-562 leukemia, 116%; with MALME-3M melanoma, 107%; with MDA-MB-231 breast, 111%; in the assay with RXF 393 renal, 100%; in the assay on SF-268 CNS, 97.9%. In addition, the growth in the assay on SF-295 CNS is 100%; in the assay with UACC-257 melanoma, 108%; with M14 melanoma, 99.6%; with HCT-15 colon, 102%; in the assay on HT29 colon, 103%; in the assay with SNB-75 CNS, 91.6%. The growth is 103% with SNB-19 CNS; 94.7% with U251 CNS; 95.4% in the assay with PC-3 prostate; 96.1% in the assay on SK-MEL-5 melanoma; 106% in the assay on UACC-62 melanoma; 104% in the assay on SK-MEL-28 melanoma.

Source of the values: PubChem BioAssay (NCI).
